PubChem BioAssay (NCI)
About 83,000 compounds went through this panel and 20% of them were active in at least one assay; those are over-represented in the sample as a whole.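 In brief: 96-well plates, 48 h treatment, single concentration, percent growth endpoint.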 Unmarked numbers belong to inactive results. Active and inactive are the calls of the source. Rule for the calls: active = growth percent below 10; inactive = the rest.

Legend:
Assay in all cases: NCI-60 one-dose screen, 48 h (100 = growth as untreated, 0 = no growth, -100 = all killed)
[1] = test system: DU-145 prostate; conditions: 10 µM unless noted
[2] = test system: K-562 leukemia; conditions: 10 µM unless noted
[3] = test system: MALME-3M melanoma; conditions: 10 µM unless noted
[4] = test system: MDA-MB-231 breast; conditions: 10 µM unless noted
[5] = test system: RXF 393 renal; conditions: 10 µM unless noted
[6] = test system: SF-268 CNS; conditions: 10 µM unless noted
[7] = test system: SF-295 CNS; conditions: 10 µM unless noted
[8] = test system: SF-539 CNS; conditions: 10 µM unless noted
[9] = test system: UACC-257 melanoma; conditions: 10 µM
[10] = test system: M14 melanoma; conditions: 10 µM unless noted
[11] = test system: HCT-15 colon; conditions: 10 µM unless noted
[12] = test system: HT29 colon; conditions: 10 µM unless noted
[13] = test system: SNB-75 CNS; conditions: 10 µM unless noted
[14] = test system: SNB-19 CNS; conditions: 10 µM unless noted
[15] = test system: U251 CNS; conditions: 10 µM unless noted
[16] = test system: PC-3 prostate; conditions: 10 µM unless noted
[17] = test system: SK-MEL-5 melanoma; conditions: 10 µM unless noted
[18] = test system: UACC-62 melanoma; conditions: 10 µM unless noted
[19] = test system: SK-MEL-28 melanoma; conditions: 10 µM unless noted
[20] = test system: LOX IMVI melanoma; conditions: 10 µM unless noted

Structure (SMILES) | growth [1] | growth [2] | growth [3] | growth [4] | growth [5] | growth [6] | growth [7] | growth [8] | growth [9] [%] | growth [10] | growth [11] | growth [12] | growth [13] [%] | growth [14] | growth [15] | growth [16] | growth [17] | growth [18] [%] | growth [19] | growth [20] [%]
O=C(c1ccc(O)cc1)[C@@H]1[C@@H]2CCCN2[C@@]2(C(=O)N(C(=O)c3ccc(F)cc3)c3ccccc32)[C@H]1c1ccc(F)cc1 | 102% | 75.7% | 84.2% | 82.5% | 105% | 89.9% | 96.2% | 85.4% | 103 | 95.1% | 86.6% | 104% | 73.5 | 93.3% | 94.3% | 78.3% | 95% | 75.4 | 99.2% | 
CCc1ccc(NC(=O)N[C@@H](Cc2cccc(C)c2)C(=O)N[C@@H]2C(=O)N3CCC[C@H]3C(=O)N3CCCC[C@H]3C(=O)N[C@@H](CO)C(=O)N3C[C@H](C)C[C@H]3C(=O)O[C@H]2C)c(F)c1 | 25.3% | 27% | 37.3% | 33.9% | -9.15% (active) | 30.1% | 12.8% | 37.5% | 15 | 23.7% | 15.5% | 33.5% | 20.4 | 28.3% | 31.7% | 17.8% | -29.3% (active) | 25.9 | 38.1% | 32.8
Cc1ccc(/C=C/CC(=O)Nc2ccc(C(=O)Nc3ccc(F)cc3N)cc2)cn1 | 54.3% | 34% | 41.4% | 69.3% | 74.5% | 60.4% | 69.7% | 55.9% | 52.4 | 56.7% | 79.5% | 36.1% | 74.8 | 73.7% | 61.1% | 53% | 69.3% | 51.3 | 55.6% | 49.3
CCN(CC)CCN1C(=O)c2c(c3c4cc(Br)ccc4[nH]c3c3ccc4ccccc4c23)C1=O | -94.1% (active) | -64.8% (active) | -69.1% (active) | -65.3% (active) | -77.3% (active) | -42.2% (active) | -89% (active) | -96.9% (active) | 103 | -63.9% (active) | -88.6% (active) | -69.9% (active) | 77 | -92.7% (active) | -86.3% (active) | -80.9% (active) | -83.6% (active) | 31.7 | -70.1% (active) | 
